Assay results reported in the supplement of paper PMC9433436.
± gives the standard deviation of the averaged measurements. In all, about 4,100 sequences were measured (“relative kcat/Km (krel) vs genomic leader AAAGAU”: median about 1.7, highest 2% from about 6.5 on). This is one part of a sample in which the highest values are shown more often than they occur.

Biological target: T1, E. coli RNase P holoenzyme (M1 P RNA + rnpA protein) (UniProt P0A7Y8)
T1 sequence: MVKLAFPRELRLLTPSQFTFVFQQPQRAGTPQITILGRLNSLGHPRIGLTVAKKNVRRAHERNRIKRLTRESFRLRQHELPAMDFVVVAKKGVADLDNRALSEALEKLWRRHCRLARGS
Experiment: relative kcat/Km (krel) vs genomic leader AAAGAU (relative (reference leader = 1)); higher = faster RNase P cleavage
Description: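 HTS-Kin: a pool of ptRNA-Met (21C construct) with all 4096 combinations of 5' leader nucleotides N(-6) to N(-1) was processed in vitro by E. coli RNase P (P RNA + rnpA/C5 protein) under multiple-turnover conditions at 37 C, pH 8, 17.5 mM MgCl2. Residual substrate was Illumina-sequenced at several fractions reacted, and relative kcat/Km (krel) was computed by internal competition kinetics, calibrated to the genomic leader (AAAGAU = 1). The listed hexamer is the varied N(-6)..N(-1) leader (DNA letters), and it sits between a fixed 5' stem-loop flank (GCAUGCACGAAAGUGCGUGCUAUGAA) and the mature tRNA-Met starting GGCUACGUAGCUCAGUUGG. Two technical replicates are averaged.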

[1] = fraction of substrate reacted: ~9-10% (9.79% repeat 1, 9.1% repeat 2)
[2] = fraction of substrate reacted: ~13-16% (15.68% repeat 1, 13.17% repeat 2)
[3] = fraction of substrate reacted: ~26-29% (28.66% repeat 1, 26.4% repeat 2)

Sequence | relative kcat/Km [1] | relative kcat/Km [2] | relative kcat/Km [3]
GACAGG | – | – | 1.2 ± 0.042
ATAACA | 0.435 ± 0.37 | 0.897 ± 0.17 | 1.43 ± 0.58
ATCGAC | 3.59 ± 0.99 | 4.75 ± 0.93 | 6.92 ± 2
CTATAC | 3.79 ± 0.8 | 3.82 ± 0.28 | 5.86 ± 1.7
TGAACT | 1.41 ± 0.67 | 1.85 ± 0.71 | 2.58 ± 0.76
GCCTCA | 3.93 ± 1.6 | 4.02 ± 0.47 | 5.77 ± 2.1
GGTTAC | 0.591 ± 0.54 | 1.09 ± 0.22 | 2.13 ± 0.98
CAGCTT | 2.22 ± 1.1 | 1.55 ± 0.38 | 2.33 ± 0.38
CGGAGG | 0.395 ± 0.29 | – | –
ATTCCA | 2.17 ± 0.89 | 2.11 ± 0.63 | 1.93 ± 0.82
GCCGAC | 2.64 ± 1.3 | 3.49 ± 0.69 | 5.36 ± 2.2
AGAGAG | – | – | 1.16 ± 0.33
TACATC | 3.03 ± 0.57 | 4.44 ± 0.76 | 6.8 ± 2.7
GGCGGC | – | – | 0.914 ± 0.47
CCCATA | 2.83 ± 1.3 | 3.03 ± 0.6 | 4.43 ± 1.7
CCAGAC | 2.22 ± 0.29 | 2.1 ± 1.1 | 3.22 ± 0.77
CCGGTA | 1.49 ± 0.78 | 1.25 ± 0.69 | –
TCGTAA | 3.3 ± 0.9 | 3.79 ± 0.62 | 6.16 ± 2.7
ACAGTT | 1.6 ± 1.2 | 1.27 ± 0.62 | 1.3 ± 0.82
ACCATT | 2.5 ± 1.4 | 2.84 ± 0.28 | 4.27 ± 1.3
AGTCAG | 2.12 ± 2 | 1.91 ± 0.42 | 3.69 ± 0.62
ACTTTA | 1.56 ± 0.72 | 1.89 ± 0.44 | 2.18 ± 0.5
TTGCCG | – | – | 0.519 ± 0.071
TGGAGG | – | – | 0.887 ± 0.34
TCAAAA | 2.12 ± 1.1 | 1.64 ± 0.34 | 2.89 ± 1.2
TCGCAT | 2.12 ± 0.11 | 3.11 ± 0.57 | 5.13 ± 2.3

Sequence | relative kcat/Km [1] | relative kcat/Km [2] | relative kcat/Km [3]
AATGAA | 2.18 ± 1.1 | 2.14 ± 0.073 | 2.72 ± 0.88
TATGTG | – | – | 0.506 ± 0.12
CGCTAT | 3.49 ± 0.87 | 4.44 ± 1.6 | 5.95 ± 2.4
CTATAT | 4.48 ± 1.6 | 5.55 ± 0.85 | 7.37 ± 2.9
GTTAAG | – | 1.6 ± 0.16 | 2.65 ± 0.77
GTCCAA | 3.74 ± 1.3 | 4.92 ± 0.95 | 7.96 ± 3
ATCTTA | 2.6 ± 0.64 | 3.89 ± 0.59 | 5.74 ± 2.1
CTATGT | 0.766 ± 0.47 | 1.38 ± 0.98 | –
ATCTTT | 3.55 ± 1.4 | 4.27 ± 0.42 | 6.67 ± 2.8
AGTCAA | 2.58 ± 0.11 | 4 ± 1.2 | 6.05 ± 2.9
GTATTT | 3.06 ± 2 | 3.71 ± 0.4 | 5.37 ± 1.9
CTCCGC | 3.56 ± 0.068 | 4.98 ± 1.7 | 6.8 ± 2.7
CTCGAT | 1.97 ± 0.027 | 2.48 ± 1.3 | 4.24 ± 2.1
CCAGCA | 1.37 ± 0.54 | 0.452 ± 0.45 | 0.927 ± 0.46
CTCCGG | 1.38 ± 0.85 | 0.916 ± 0.46 | 1.27 ± 0.5
CCACCC | 2 ± 0.12 | 1.27 ± 0.51 | 2.49 ± 0.73
ACCGAG | 2.58 ± 2.5 | 0.833 ± 0.22 | 2.44 ± 0.21
GGGACA | 1.4 ± 1.2 | 0.801 ± 0.45 | 1.2 ± 0.15
TGGTAG | – | – | 0.538 ± 0.38
GACGTA | 2.41 ± 1.4 | 2.86 ± 0.42 | 3.54 ± 1.3
TCATAT | 4.21 ± 1.4 | 5.49 ± 1 | 8.18 ± 3.4
GTCCAG | 2.58 ± 1 | 2.9 ± 0.5 | 5.48 ± 2
CGATAC | 3.25 ± 1.4 | 4.04 ± 1 | 5.79 ± 2.4
TATCTA | 2.06 ± 0.75 | 2.24 ± 0.15 | 2.97 ± 1.5
CAAGAT | 1.15 ± 0.24 | 0.704 ± 0.019 | 1.49 ± 0.33
